# Shown are actives, neighbours in structure and some others; about 21% of the full set was active somewhere.
# Cycloheximide cs = counter-screen hit for Shiga toxin inhibitors, cycloheximide | cell reporter, cycloheximide protein synthesis inhibition counterscreen | AID 2314 | max response, % | 12% of 300,000 active; in the data active = max response mostly above about 13%, no sharp cut-off; inactive = mostly below about 14%; note: read at 38.3 µM for the half of the compounds with a filed dose; 0% is about no effect
# Pf growth 96h = inhibits malaria parasite growth, 96 h | P. falciparum luciferase reporter growth, 96 h | Potency, µM (top dose mostly 28.7 µM), for inactives: top-dose activity change, negative = inhibition, usual class: inhibitors | 6.9% of 320,000 active | AID 504834; note: potency is the fitted concentration of half-maximal effect; % is set by controls: 0 for no effect and ±100 for the full control effect
#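 Readout is luminescence from an integrated firefly luciferase in P. falciparum. Red cells, 2% hematocrit and 0.05% parasitemia final, were cultured with compound through two parasite generations (96 hours) at 37 C, 5% CO2.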
# NS1 inh = influenza NS1 inhibition; Potency, µM (highest dose often 46.1 µM), without a hit: at the highest dose activity, positive = more growth; 0.4% of 270,000 active; AID 2326; calls by dose curve; note: potency is the fitted concentration of half-maximal effect; actives are rising curves; nearly all actives have a fitted effect of over 50% in size
#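 S. cerevisiae expressing influenza A NS1, grown in glucose, washed, then diluted 1:100 into pH 6.0 -URA galactose medium with 23 nl compound. Growth recovery read as OD600; NS1-free strain serves as control.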
# Pf growth 48h = inhibits P. falciparum growth in the first generation, 48 h | P. falciparum luciferase growth in erythrocytes, 48 h | Potency, µM (series often up to 28.7 µM), inactives show at the highest dose activity change, negative = inhibition, most hits filed as inhibitors | 5.9% of 310,000 active; note: potency is the fitted concentration of half-maximal effect; % is set by controls: 0 for no effect and ±100 for the full control effect
#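 Luciferase-expressing P. falciparum in infected erythrocytes (2% hematocrit, 0.1% parasitemia final) in RPMI 1640/0.5% Albumax were exposed to compound for 48 hours at 37 C, 5% CO2; growth read as luminescence.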
# Sm TGR inh = blocks Schistosoma mansoni thioredoxin glutathione reductase; purified TGR, DTNB reduction, TNB absorbance 405 nm; Potency, µM (highest dose often 114 µM), inactives show top-dose activity change, negative = inhibition, most hits filed as inhibitors; 3% of 360,000 active; Q962Y6; note: potency is the fitted concentration of half-maximal effect; % is set by controls: 0 for no effect and ±100 for the full control effect; nearly all actives have a fitted effect of over 60% in size
#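 First, TGR (20 nM dispensed) and NADPH were mixed with compound. Second, a 15 min room-temperature incubation followed. Third, further NADPH and then DTNB were added to start the reaction. Finally, TNB absorbance was monitored kinetically.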
# Shiga toxin inh = Shiga toxin inhibition; Vero cells, Shiga toxin protein synthesis inhibition reporter; inhibition, % at 38.7 µM; 9.2% of 290,000 active; AID 2315; in the data active = inhibition mostly above about 28%, no sharp cut-off; inactive = mostly below about 43%; note: 0% is about no effect
# * = called active by the depositor; ? = inconclusive; · = no result given; [ ] = another dose, or the depositor's remark. Unless noted, calls come from the whole dose curve; as a rule, active = well fitted curve in the direction sought with a large enough effect; inconclusive = small, poorly fitted or top-dose-only effect, or another doubt; inactive = no such curve, though single readings can be large; an effect the other way counts as inactive or inconclusive.
SMILES,Cycloheximide cs,Pf growth 96h,NS1 inh,Pf growth 48h,Sm TGR inh,Shiga toxin inh
COc1ccc(/C=N/Nc2nonc2N)cc1OC,7.7,?,2.9%,3.2%,-0.1%,2.7
CN(C)C(=S)Nc1nc2ccccc2s1,37.7*,-33.9%[1.15 µM],-61.7%,-24.7%,34.2%,103.9*
O=C(CNC1=NCCC1)c1ccc2c(c1)OCCO2,-1.8,?,2.7%,6.57µM*,2.5%,-6.2
C/C(=N\NC(=O)c1cccc(F)c1)c1cccc(NC(=O)c2ccc(F)cc2)c1,34.9*,33.1%,-2.6%,11.3%,2.1%,26.4*
CCCOP(=O)(O)c1c([N+](=O)[O-])cc(C(F)(F)F)cc1[N+](=O)[O-] (tested in a mixture with another compound),14.3*,-9.5%,15.3%,·,-12.1%,42.0
CC(C)OC(=O)COc1cc(O)c2c(=O)cc(-c3ccccc3)oc2c1,2.2,-10.3%,-3.4%,2.2%,3.8%,2.1
OC1(c2ccccn2)COc2ccccc2O1 (configuration not stated),23.7*,86.8%,6.9%,28.8%,-27.9%,32.4
O=c1[nH]c(=O)n(Cc2ccco2)c(O)c1/C=N/N1CCCCC1,-6.2,-11.6%,-7.1%,8.3%,?,-9.6
O=C(CSc1nnc(-c2cnccn2)n1Cc1ccco1)c1ccc(Cl)cc1,-0.7,-29.6%,-3.6%,?,10µM*,-5.2
CNC(=O)C1(C(F)(F)F)C/C(=C/CCO)CCCO1 (configuration not stated),0.8,·,·,·,·,0.4
CC(=O)c1ccc(OCc2cc(=O)n3ccsc3n2)cc1,37.7*,147.2%,26.1%,125.9%,3.3%,62.6*
Cn1nnc2cc(NC(=O)Nc3cccc(Cl)c3)ccc21,37.5*,2.2%,0.6%,·,10.1%,51.9*
CCN(CC(=O)Nc1ccccc1OC)C(=O)c1ccc(NC(=O)c2cccs2)cc1,·,?,·,7.38µM*,-0.4%,·
O=C(Nc1cc2c(oc1=O)CCCC2=O)c1cccc(Cl)c1,15.4,-15.0%,-2.9%,42.4%,1.4%,61.3*
Cc1cc(C)cc(N2C(=O)N(Cc3cccc(F)c3)c3ccccc3S2(=O)=O)c1,·,·,·,·,2.0%,·
COc1ccccc1NS(=O)(=O)c1cc(C(=O)NCC(C)(C)N2CCOCC2)ccc1C,·,-3.0%,·,-23.2%,6.5%,·
O=C(/C=C/c1cccc(C(F)(F)F)c1)Nc1cccc(C(F)(F)F)c1,-1.6,?,-68.3%,7.38µM*,-29.2%,19.2
CCCCNC(=O)c1sc(=S)n2c1[nH]c(=O)c1ccc(C(=O)NCCc3ccc(OC)c(OC)c3)cc12,9.2,?,27.4%,?,-2.7%,-18.0
O=C(O)CCc1ccc(-c2ccccc2)n1-c1cccc(O)c1,22.7*,1.5%,10.7%,16.2%,14.1µM*,54.3*
CCCc1n(CC(O)COCc2ccccc2)c2ccccc2[n+]1C (configuration not stated),-3.2,5.6%,·,3.29µM*,2.8%,20.6
CCCOc1ccc(N2C(=O)CC(NCCNc3ccc([N+](=O)[O-])cn3)C2=O)cc1 (configuration not stated),-2.4,0.0%,-3.8%,3.6%,8.91µM*,23.5
Cc1ccc(C(=O)NCCC(=O)NCc2ccco2)cc1,-2.5,10.4µM*,-3.4%,28.0%,1.8%,-5.0
COc1ccc(N2CCN(C(=O)c3ccc(NS(=O)(=O)c4ccc(F)cc4)cc3)CC2)cc1,13.4,?,1.8%,-10.2%,3.7%,43.0
O=C1[C@@H]2Cc3c([nH]c4ccccc34)C(c3cccc(Br)c3)N2C(=O)CN1C1CCN(Cc2ccccc2)CC1 (some centres not stated),17.9*,?,9.1%,1.47µM*,-7.2%,17.4
O=C(CSc1nc2ncc(Br)cc2[nH]1)c1cccc([N+](=O)[O-])c1,0.4,-64.1%,3.0%,-18.9%,-3.5%,6.5
SMILES,Cycloheximide cs,Pf growth 96h,NS1 inh,Pf growth 48h,Sm TGR inh,Shiga toxin inh
Cc1occc1C(=O)Nc1ccc2ccccc2c1,42.6*,?,-143.5%,176.1%,0.0%,113.0*
CCCc1cc(=O)oc2cc(C)cc(OCC(=O)Nc3ccc(CN4CCOCC4)cc3)c12,1.0,8.28µM*,-4.7%,?,-18.4%,-1.7
COc1cc(/C=N\n2cnnc2)ccc1OCC(=O)Nc1ccc(C)cc1,-1.7,20.5%,-3.6%,0.0%,?,16.0
O=C(Nc1cc(S(=O)(=O)N2CCCC2)ccc1Cl)C1=COCCO1,-1.9,?,-8.8%,·,1.6%,-6.3
Cc1cc(C)cc(NC(=O)Cn2c(=O)n(Cc3ccco3)c(=O)c3oc4ccccc4c32)c1,·,·,·,·,1.9%,·
CC(C)(C)C(=O)N(Cc1nc2ccccc2c(=O)[nH]1)Cc1cccs1,-6.1,11.7µM*,11.5%,-15.9%,-20.2%,-12.6
CCCc1cc(=O)[nH]c(SCC(=O)c2c(C)[nH]c3ccccc23)n1,-2.2,77.2%,2.8%,39.6%,-11.0%,-0.5
COc1ccc(-c2ccc3c(c2)S(=O)(=O)c2cccc(C(=O)NC4CCCC4)c2C3=O)cc1OC,·,40.1%,·,25.8%,-11.1%,·
